Assay outcomes deposited in PubChem BioAssay by several laboratories.
Arbovirus anti: antivirals against arbovirus infection, primary screen, cell-based, full library, 10K replicate subset. arbovirus infection cell-based antiviral screen. inhibition, % at 10 µM. hit rate 0.37% among 200,000; in the data active = inhibition above about 30%
MEKK2mut PB1 HTS: MEK5 binding signal on mutant MEKK2 PB1, primary screen, biochemical, multiplex bead flow cytometry, Alexa488-MEK5; percent response, % at 10 µM; hit rate 0.35% among 290,000; Alexa488-MEK5 binding to MEKK2 mutant; AID 1530, 2009; in the data active = percent response above about 24%, passing the limit was not always enough
MEKK3 PB1 HTS: modulators of MEKK3-MEK5 PB1 binding, primary screen, biochemical, wildtype MEKK3, multiplex bead flow cytometry, Alexa488-MEK5 | bead-based flow cytometry, Alexa488-MEK5 binding to MEKK3; actives lie on both sides; 0 = blocked by unlabeled MEK5, 100 = vehicle | binding response (% of control), % at 10 µM | hit rate 1.4% among 290,000 | AID 1529, 2009;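 active = binding response more than 3 SD above or below the average of its plate-row segment, actives on both sides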;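 note: Alexa488 bead fluorescence after subtracting the streptavidin-only scavenger bead signal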
Target sequence (Q99759 whole entry, looked up): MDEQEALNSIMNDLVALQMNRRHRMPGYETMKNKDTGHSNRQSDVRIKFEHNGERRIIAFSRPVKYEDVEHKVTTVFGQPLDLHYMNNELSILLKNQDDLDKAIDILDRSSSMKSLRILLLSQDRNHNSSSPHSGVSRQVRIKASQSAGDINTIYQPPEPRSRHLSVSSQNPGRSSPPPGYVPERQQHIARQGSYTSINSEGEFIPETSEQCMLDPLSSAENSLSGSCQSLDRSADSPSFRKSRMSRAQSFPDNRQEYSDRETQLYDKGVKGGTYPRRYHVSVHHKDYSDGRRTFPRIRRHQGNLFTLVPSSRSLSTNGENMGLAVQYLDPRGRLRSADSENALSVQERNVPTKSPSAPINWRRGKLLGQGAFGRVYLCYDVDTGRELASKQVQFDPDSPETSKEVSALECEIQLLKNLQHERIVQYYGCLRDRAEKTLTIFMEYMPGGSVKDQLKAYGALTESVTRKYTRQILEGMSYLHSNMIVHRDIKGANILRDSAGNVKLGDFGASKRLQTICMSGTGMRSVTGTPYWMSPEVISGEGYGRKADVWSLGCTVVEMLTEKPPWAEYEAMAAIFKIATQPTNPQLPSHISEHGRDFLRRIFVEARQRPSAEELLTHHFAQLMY
Pf gamet viab: late stage P. falciparum gametocyte viability inhibitors, primary screen, ATP luminescence, HTS; inhibition, % at 10.9 µM; P. falciparum stage V gametocytes, 24 h; hit rate 0.065% among 150,000;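 active = inhibition above the mean plus 3 SD of compounds within the control limits, set per campaign, cut at about 38% in these data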
MEKK2wt PB1 HTS: modulators of MEK5 binding to wildtype MEKK2, primary screen, biochemical, multiplex bead flow cytometry, Alexa488-MEK5; Mitogen-activated protein kinase kinase kinase 2 (Homo sapiens), Q9Y2U5; Alexa488-MEK5 binding to MEKK2 WT; actives lie on both sides; binding response (% of control), % at 10 µM; hit rate 1.1% among 290,000; AID 1531, 2009; in the data active = binding response below about 67% or above about 130%
MEKK2wt confirm: modulators of MEK5 binding to wildtype MEKK2, confirmation, biochemical, single concentration, multiplex bead flow cytometry; hit rate 2.4% among 5,900; shares compounds with MEKK3 PB1 HTS; AID 1892, 2009; Alexa488-MEK5 binding to MEKK2 WT; actives lie on both sides; binding response (% of control), % at 10 µM; in the data active = binding response below about 16% or above about 210%; inactive = in between
MEKK2mut-MEK5: mutant MEKK2 PB1-MEK5 binding signal retest – biochemical, single concentration, multiplex bead flow cytometry, confirmation; hit rate 2% among 5,900; percent response, % at 10 µM; shares compounds with MEKK3 PB1 HTS; Alexa488-MEK5 binding to MEKK2 mutant; in the data active = percent response mostly above about 71%, no sharp cut-off; inactive = mostly below about 38%;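 note: higher means compound restores mutant binding toward wildtype level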
MEKK3 confirm: MEKK3 wild-type PB1 binding to MEK5, inhibitors, confirmation, biochemical, bead multiplex flow cytometry, single concentration, wildtype; shares compounds with MEKK3 PB1 HTS; Alexa488-MEK5 binding to MEKK3; hits give low values; binding response (% of control), % at 10 µM; hit rate 1.8% among 5,900; AID 1894, 2009;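 active = binding response below 72% of control, or above a set upper limit, though filed actives all read lower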;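 note: lower values mean stronger disruption of MEK5 binding to MEKK3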
A number is an active result; – = inactive; · = not tested or not shown; + = active, no number; ! = a repeat was not active; [ ] = dose if it differs, or a comment. Most compounds without a hit are left out; they make up all but 2.4% or so of the library.

SMILES | Arbovirus anti | MEKK2mut PB1 HTS | MEKK3 PB1 HTS | Pf gamet viab | MEKK2wt PB1 HTS | MEKK2wt confirm | MEKK2mut-MEK5 | MEKK3 confirm
CCOc1ccc(NC(=S)N2CCCC2)cc1 | · | – | – | · | – | · | · | ·
COC(=O)Cn1c(=O)c(C(=O)CCl)c(N)n(Cc2ccccc2)c1=O | · | – | – | – | – | · | · | ·
CC(C)COCC(CN(Cc1ccccc1)c1ccccc1)N1CCCC1 (centres undefined) | – | – | – | · | 146! | – | – | –
COC(=O)c1ccc(S(=O)(=O)N2CCCN(Cc3cccc(Br)c3F)CC2)n1C | · | – | 73[inhibitor] | – | 53[inhibitor] | – | – | –
O=C(/C=C/c1cccc([N+](=O)[O-])c1)N1CCN(C(=O)c2ccco2)CC1 | – | – | – | · | – | · | · | ·
CC1CCc2sc(C(=O)N=Nc3c(O)[nH]c4ccccc34)cc2C1 (centres undefined) | – | – | 130 | · | – | – | – | –
CC1(C)C(=O)OC(c2cccn2-c2ccc([N+](=O)[O-])cc2)C2(CCCCC2)C1=O (centres undefined) | – | – | – | · | – | · | · | ·
CCOC(=O)c1oc2ccccc2c1NC(=O)CN1CCOCC1 | – | – | – | · | – | · | · | ·
O=C(/C=C/c1ccccc1)N1CCN(C(=O)c2ccco2)CC1 | – | – | 69[inhibitor] | – | – | – | – | –
C=CCn1cc(/C=C/c2cc[n+](C)cc2)c2ccccc21 | · | – | – | – | – | · | · | ·
Cc1nc(NC(=O)/C=C/c2ccccc2)sc1C(=O)NCCO | – | 79 | 139 | – | – | – | – | –
CSc1nc(C)c(Oc2ccccc2)c(=O)n1C | – | – | -1.0[inhibitor] | · | -1.0[inhibitor] | – | – | –
COc1ccc(Oc2nc(C)nc3c2oc2ccccc23)cc1 | – | – | – | · | – | · | · | ·
O=C(NCCc1ccccc1)C1CCCN(C(=O)Nc2ccc(F)cc2)C1 (centres undefined) | · | – | – | · | – | · | · | ·
c1ccc(CNc2nc(N3CCN(Cc4ccccc4)CC3)nc3ccccc23)cc1 | · | – | – | – | 161 | – | – | –
CCc1ccc(C(=O)NC(CCSC)C(=O)OC)cc1 (centres undefined) | – | – | 3.0[inhibitor] | – | 3.0[inhibitor] | – | – | –
COc1ccc(CNC(=O)CN(C)Cc2ccc(C(C)(C)C)cc2)cc1 | · | – | – | · | – | · | · | ·
CCN1C(=O)/C(=C/C=C2/Sc3ccc4ccccc4c3N2CCO)SC1=S | – | – | – | – | 8.0[inhibitor] | – | – | –
C=CCNC(=O)/C(C#N)=C/c1c(C)nn(-c2ccccc2)c1Cl | – | – | – | · | – | · | · | ·
Cc1cccc(OCc2nnc(SCC(=O)NCCc3ccccc3)o2)c1 | – | – | – | – | -7.0[inhibitor] | – | – | –
CCOC(=O)CCC(=O)NCc1ccc2c(c1)cc(C)n2C | – | – | 74[inhibitor] | – | – | – | – | –
O=C(Cc1csc(Nc2nc(=S)[nH]c3ccccc23)n1)NCc1ccc(Cl)cc1 | – | – | – | · | – | · | · | ·
CS(=O)(=O)c1cccc(NC(=O)C2CCCN2S(=O)(=O)c2ccc(F)cc2)c1 (centres undefined) | · | – | – | · | – | · | · | ·
CCOC(=O)/C=C/c1nc(C(=O)OCC)c(C)c(=O)[nH]1 | · | – | 75[inhibitor] | · | – | – | – | –
S=C1NC[C@H](c2ccccc2)N1CCCCC1CCCCC1 | · | – | – | – | – | · | · | ·
SMILES | Arbovirus anti | MEKK2mut PB1 HTS | MEKK3 PB1 HTS | Pf gamet viab | MEKK2wt PB1 HTS | MEKK2wt confirm | MEKK2mut-MEK5 | MEKK3 confirm
CS(=O)(=O)N(CC(=O)NCc1ccc(Cl)cc1)C1CCCCC1 | – | – | – | · | – | · | · | ·
CCOC(=O)CNC(=O)COc1coc(CN2CCN(c3ccc(F)cc3)CC2)cc1=O | · | – | – | · | – | · | · | ·
CCc1c(C)nc2ncnn2c1N1CCC(C(=O)NCc2cccs2)CC1 | – | – | 3.0[inhibitor] | – | 6.0[inhibitor] | – | – | –
Cc1nn2c3ccccc3n(C)c2nc1=O | – | – | – | · | – | · | · | ·
COc1cccc(N2CC(C(=O)Nc3nnc(SCc4cccnc4)s3)CC2=O)c1 (centres undefined) | – | – | – | – | – | · | · | ·
CCN(CC)c1ccc2cc(C(=O)Nc3ccccn3)c(=O)oc2c1 | – | – | – | · | 58[inhibitor] | – | – | –
C/C(=C/C(=O)N1CCc2ccccc21)C(=O)O | – | – | 145 | · | – | – | – | –
[O-]/C(=C(\C(=S)Nc1ccc(SC(F)F)cc1)[n+]1ccccc1)c1cc(Cl)ccc1Cl | – | – | – | – | 58[inhibitor] | – | – | –
COc1cc(OC)cc(C(=O)Nc2c(C)nn(-c3ccccc3)c2C)c1 | – | – | – | – | – | · | · | ·
O=C(NCC(=O)N(CC1CCCO1)C(C(=O)NC1CCCCC1)c1cccnc1)c1cccs1 (centres undefined) | – | – | 131 | – | – | – | – | –
Cc1ccc(-c2cc(C(=O)NCc3cccs3)no2)cc1 | – | – | – | · | – | · | · | ·
O=C(Cn1nc(-c2ccccc2Cl)ccc1=O)Nc1ccc(Br)cc1 | – | + | 140.0 | – | · | – | – | –
Cn1c(CN2CCN(C(=O)c3ccc(F)cc3)CC2)nc2cc([N+](=O)[O-])ccc21 | – | – | 147 | – | – | – | – | –
Cc1ccc(C)c(S(=O)(=O)N2CCN(CC(=O)Nc3sccc3C#N)CC2)c1 | – | – | 162 | · | – | – | – | –
Nc1nnn(CC(=O)N/N=C/c2ccncc2)n1 | · | – | 130 | – | – | – | – | –
CCOC(=O)[C@H]1[C@H]2COc3cc(OC)ccc3[C@@H]2N2C(=O)N(c3cccc(Cl)c3)C(=O)[C@@]12C | · | – | – | · | – | · | · | ·
Cc1ccc(C)c(C2=CSC3=NS(=O)(=O)CCN23)c1 | – | – | 2.0[inhibitor] | · | 3.0[inhibitor] | – | – | –
CNC[C@H](Cc1ccccc1)NC[C@@H](Cc1cccc2ccccc12)NCCc1ccc(C)cc1 | · | 120 | – | – | 364 | 255 | 100 | –
Cc1ccc(S(=O)(=O)C2(C(=O)N(C)C3CCCCC3)CC2)cc1 | – | – | – | · | – | · | · | ·
